Measurements from PubChem BioAssay AID1259421 (Broad Institute, 2018).
Values joined by “and” are separate entries in the source; they are usually repeats but may differ in a detail not shown here. Equal entries are not always repeated. About 610 (9.5%) of roughly 6,400 compounds were called active. The full list was thinned out, with actives kept by preference. Values without a mark were called inactive. Rule as the data show it: active = activity change below about -70%; inconclusive = no clear call, values can overlap the other calls; inactive = above that. Where a SMILES comes first, the peptide text is derived from it.

assay: Toxoplasma gondii ME49Luc growth in HeLa cells, luciferase, no IFN-y, primary screen (AID 1259421); details: T. gondii ME49Luc in HeLa, 72 h, hits give low values, concentration not given here

Row | Compound | activity change, negative = inhibition
1 | Cc1ccc(NC(=O)c2cccc(C(C)(C)C#N)c2)cc1Nc1ccc2ncn(C)c(=O)c2c1 | -3.87%
2 | CC(C)Oc1ccc2c(=O)cc(-c3ccccc3)oc2c1 | 458%
3 | CCOC(=O)[C@H](CCc1ccccc1)N[C@@H](C)C(=O)N1C(=O)N(C)C[C@@H]1C(=O)O | 6.47%
4 | Clc1ccc(COC(Cn2ccnc2)c2ccc(Cl)cc2Cl)c(Cl)c1 (stereo unspecified) | -91.6% (active)
5 | COc1cc(O)ccc1C(C)=O | -6.96%
6 | C=CC(=O)NCc1ccccc1 | 10.8%
7 | CC[C@H](C)[C@@H]([C@@H](CC(=O)N1CCC[C@H]1[C@H](OC)[C@@H](C)C(=O)N[C@@H](Cc1ccccc1)c1nccs1)OC)N(C)C(=O)[C@@H](NC(=O)[C@H](C(C)C)N(C)C)C(C)C | -85.6% (active)
8 | Cc1ccc(C(=O)N(CCCN)[C@@H](c2oc3cc(Cl)ccc3c(=O)c2Cc2ccccc2)C(C)C)cc1 | -80.4% (active)
9 | CCOC(=O)N1CSCC1C(=O)O (stereo unspecified) | 0.0863%
10 | CC(C)n1cnc2c(NCc3ccccc3O)nc(NCCCO)nc21 | 1.44%
11 | COC(=O)[C@H](Cc1ccccc1)NC(=O)[C@@H](N)CC(=O)O (H-Asp-Phe-OMe) | 0.919%
12 | C[C@]12C=CC(=O)C=C1CCC1C3C[C@@H](O)[C@](O)(C(=O)CO)[C@@]3(C)C[C@H](O)[C@@]12F (stereo partly specified) | -10.6%
13 | CCOC(=O)[C@H]1O[C@@H]1C(=O)N[C@@H](CC(C)C)C(=O)NCCC(C)C | 12.9% and 2.41%
14 | CCCCCCCCCCCCCCCCCC(=O)OCC(O)CO (stereo unspecified) | 5.64%
15 | O=C(NCCCN1CCOCC1)c1ccc(Cl)cc1 | 10.9%
16 | Cc1c(CN2CCN(C(=O)[C@H](C)O)CC2)sc2c(N3CCOCC3)nc(-c3cnc(N)nc3)nc12 | -21.6%
17 | N[C@@]1(C(=O)O)CC[C@H]2[C@H](C(=O)O)[C@H]21 | 6.82%
18 | COC(=O)C1=C(C)NC(C)=C(C(=O)OC/C=C/c2ccccc2)C1c1cccc([N+](=O)[O-])c1 (stereo unspecified) | -14.8%
19 | CN1CCc2ccccc2Cc2[nH]c3ccccc3c2CC1 | 12.1%
20 | C#C[C@]1(O)CC[C@H]2[C@@H]3CCc4cc(O)ccc4[C@H]3CC[C@@]21C | -81.1% (active)
21 | CCOc1ccccc1N=Nc1c(C)[nH]n(-c2nc(-c3ccccc3)cs2)c1=O | -0.237%
